Tg IFNy HTS = T. gondii growth inhibition with IFN-gamma, primary screen, cell-based; Toxoplasma gondii growth in IFN-gamma-treated host cells; active compounds read low; activity change, negative = inhibition, % (test concentration not listed); 69,000 tested, 3.8% active; AID 1259416, 2018; in the data active = activity change below about -70%, passing the limit was not always enough;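 also: host cells are HeLa cells infected with Toxoplasma gondii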
Starred values were filed as active, the others as inactive; i = inactive; ! = not confirmed by another sample. Only a selection was taken, and hits are over-represented in it overall.

SMILES	Tg IFNy HTS
O=C(O)CS(=O)(=O)/C=C/c1ccccc1	-3.9
COc1ccc(OC)c(CN2CCN(C3CCN(C(C)C)CC3)C(CCO)C2)c1 (centres undefined)	0.5
CCn1cnc(NC(=O)N(C)Cc2cccc3ncccc23)n1	-0.8
CCN(CC)c1ncnc2c1cnn2CC(=O)NCc1cccc(OC)c1	84.1
Cc1nc(CN2CCOCC3(CN(CCO)CCO3)C2)cs1 (centres undefined)	0.7
O=C(CCCC(=O)NCc1cccs1)NCc1cccs1	-39.5
COc1cc(-c2ccc(C)s2)cc2c1OCCN(Cc1cnn(C)c1)C2	-2.4
CC(=O)N1CC[C@@H]2[C@H]1c1cc(-c3ccccc3)ccc1N[C@@H]2CO	40.5
Cn1cnc(-c2cc(C(=O)C3CC3)c3ccccn23)c1	3.1
CCOc1cccc(CNc2c(C(=O)OC)c(=O)[nH]c3c(Cl)cccc23)c1	-81.8*
Cn1ccnc1CN1CCN2C[C@@H](Oc3ccccc3)C[C@H]2C1	-2.5
O=C(Nc1cccc(Cl)c1)c1c(O)c2cccnc2n(-c2cccc(F)c2)c1=O	-32.3
O=C(Cn1ncc2c(N3CCCCC3)ncnc21)NCc1cccc(Cl)c1	-13.6
CCn1c(SCc2nc(-c3cccc(C)c3)oc2C)nc2c(=O)[nH]cnc21	93.4
COc1ccc(OC)c(CN(C(=O)c2ccc(C)cc2)C2(C(=O)NCc3ccccc3)CCN(C(C)=O)CC2)c1	-4.1
CC[C@H]1OC[C@@H]2CN(C(=O)c3ccnnc3)CC[C@H]21	3.6
Cc1cc(C)n(CCCC(=O)N2CC(N3CCCCC3C)C2)n1 (centres undefined)	-0.2
Cc1ccc(-n2c(SCc3nc(-c4ccccc4)oc3C)nc3c(=O)[nH]cnc32)cc1	176.9
O=C(CC1CCCC1)N1CCC2(CC1)Nc1ccc(Cl)cc1-n1cccc12	58.7
CN1CCN(C)C(c2nnc3ccc(C(=O)NCCc4ccccn4)cn23)C1 (centres undefined)	1.6
Cc1ccc(SC(=O)c2sc(-c3ccc(C(F)(F)F)cc3)nc2C)cc1	39.6
Cc1ccc(-c2nc(CN3CCN(C(=O)Nc4ccc(F)cc4)CC3)c(C)o2)cc1	2.4
Cc1ccc(C2(O)CCN(C(=O)c3ncccc3O)CC2)nc1	2.9
COc1cccc(-c2ccc3c(c2)O[C@H](CN(C)Cc2cccnc2)[C@@H](C)CN([C@H](C)CO)S3(=O)=O)c1	-97.2*
Cc1noc(C)c1C1CCCN1C(=O)Cn1nc(C(F)(F)F)cc1C (centres undefined)	4.7
SMILES	Tg IFNy HTS
CCOC(=O)c1c(NC(=O)CCC(=O)N2CCCCC2)sc2c1CC(C)(C)OC2	14.0
CCc1ncc(-c2c(-c3ccccc3)ncn2Cc2ccccc2F)cn1	21.4
COc1ccc(-c2nc(NCCN3CCC(C)CC3)c3ccccc3n2)cc1	-57.1
CSc1nc(-c2cccs2)cc(C(F)(F)F)c1C#N	89.3
CC1CCC2(CCN(C(=O)c3cnccn3)CC2)c2ccccc21 (centres undefined)	-15.9
Cc1nc2c(nnn2C[C@H]2CCCN2S(=O)(=O)c2ccc(F)cc2)c(=O)[nH]1	15.3
COCCN1CCOCC12CCN(c1nccc(C(F)(F)F)n1)CC2	-7.9
CCCS(=O)(=O)N1CCC2OCCCC2(COCC2CC2)C1 (centres undefined)	-5.7
Cc1cccc(NC(=O)Nc2ccc(C)c(Cl)c2)n1	-31.0
Cc1ccccc1CN1C[C@@H]2c3nc(N4CCCC(C)C4)ncc3CS(=O)(=O)[C@H]2C1 (some centres undefined)	-86.2*
CCS(=O)(=O)N1CCc2onc(Cn3c(C)ccc3C)c2C1	-2.4
Cn1cc(-c2ccc(C(=O)N3CCC(CN4CCCC4=O)CC3)cn2)cn1	-14.6
Cc1ccc(CNC(=O)Nc2ccc(-c3nc(-c4ccccc4)co3)cc2)cc1	90.5
Nc1nc(=S)c2ncn([C@@H]3O[C@H](CO)[C@@H](O)[C@H]3O)c2[nH]1	-77.5*
C=CC[C@H]1CC(C)=C[C@H](CC=C)N1Cc1ncccc1C(=O)O	-5.3
CC(=O)Nc1ccc(S(=O)(=O)N2CCC(n3cnc4cccnc43)CC2)cc1	-95.5*
COc1ccccc1-c1ccc2c(c1)[C@H]1[C@H](CCN1C(=O)C1CCC1)[C@H](CO)N2	-71.4*
CCC(=O)NC1CC2(CCN(c3ncccn3)CC2)Oc2ccccc21 (centres undefined)	1.7
C[C@@H]1CN([C@@H](C)CO)C(=O)c2cccc(NC(=O)Nc3ccc(F)cc3)c2O[C@H]1CN(C)S(=O)(=O)c1ccc(Cl)cc1	-52.7
O=C(c1ccccc1)N1CCC2(CC(=O)N(c3ccc4c(c3)OCO4)C2)C1 (centres undefined)	22.7
CC(NCCC(c1ccccc1)c1ccccc1)c1ccccc1 (centres undefined)	-82.3*!
Cc1c(NC(=O)c2ccco2)cccc1C(=O)NC(C)c1cccs1 (centres undefined)	6.0
CN1CCN(S(=O)(=O)c2ccc(-c3cnc(N)c(C(=O)Nc4cccnc4)n3)cc2)CC1	-70.9*
CCc1ccn2cc(-c3cc(-c4ccccc4)no3)nc2c1	-81.0*
Cc1nc2nnc3ccc(C(=O)N(C)Cc4ccccn4)cc3c2n1Cc1ccccc1	-109.5*
SMILES	Tg IFNy HTS
COc1ccc(F)cc1S(=O)(=O)N1CCCC1c1nc(-c2cccnc2)n[nH]1 (centres undefined)	5.8
O=C(/C=C/c1ccccc1)/C=C/c1ccccc1	-97.6*
Cc1ccc(C)c(NC(=O)Cn2ncc3c(N4CCCCCC4)ncnc32)c1	63.2
N#CCN1Cc2ccccc2C2(CCN(C(=O)c3ccnnc3)CC2)C1	-5.9
Cc1ccc(CS(=O)(=O)N2CCNC(C(=O)O)C2)cc1 (centres undefined)	-3.8
CCCCC1=NC2(CCN(C(=O)c3cc(C)nn3CC)CC2)C(=O)N1	2.5
CCCCOc1ccc(-c2cc3c(=O)n(Cc4nc(-c5ccc(C)cc5)oc4C)ccn3n2)cc1	-56.2
COc1ccc(S(=O)(=O)Nc2ccc3c(c2)C(=O)N([C@@H](C)CO)C[C@@H](C)[C@H](CN(C)C(=O)Nc2c(C)noc2C)OCCCC[C@H](C)O3)cc1	-1.8
FC(F)(F)c1ccc(-c2noc(/C=C/c3ccccc3)n2)cc1	81.3
Cc1oc(-c2cccc(C(F)(F)F)c2)nc1CN(C)Cc1cnc(N)nc1	-2.4
COc1cc2c(cc1CN(CCCn1ccnc1)CC1CC=CCC1)OCO2 (centres undefined)	-7.0
CCOc1cccc(C2c3[nH]c4ccccc4c3CCN2C(=O)c2ccc(C)cc2)c1 (centres undefined)	-121.8*
Cc1cc(NC(=O)CN(C)Cc2nc(C)c3c(n2)N(CCc2ccccc2)C(=O)CC3)no1	0.2
Cc1cccc(Cn2c(C)c(CNCCc3c[nH]c4ccccc34)c(C(=O)O)c2C)c1	11.8
COc1ccc(OC)c(-c2cc(C(N)=O)ccc2C)c1	-76.1*
C[C@H](CO)N1C[C@H](C)[C@H](CN(C)S(=O)(=O)c2ccc(Cl)cc2)Oc2c(NC(=O)Nc3ccc(F)cc3)cccc2C1=O	-81.3*
Cc1c(C)c(C)c2[nH]c(-c3ccc4c(c3)OCO4)nc2c1C	-95.4*
C[C@H](CO)N1C[C@H](C)[C@@H](CN(C)Cc2ccccc2)Oc2c(NC(=O)Cc3cn(C)c4ccccc34)cccc2C1=O	-93.3*
Cc1c(Cl)cccc1NC(=O)Cn1c(=O)cc(C(=O)N2CCC(C)CC2)c2ccccc21	2.0
O=C1NC2(CCc3ccccc31)CCN(Cc1ccc(N3CCCC3=O)cc1)C2 (centres undefined)	63.6
CC(=O)N[C@@H](CSC/C=C(\C)CC/C=C(\C)CCC=C(C)C)C(=O)O	-21.7
COC(=O)c1c(NCc2ccccc2C(F)(F)F)c2cccc(Cl)c2[nH]c1=O	-1.5
CCOc1ccc(-c2[nH]ncc2CN2CCC(n3nc(C)cc3C)CC2)cc1	-14.7
Cc1ccc(CN(Cc2ccc3c(c2)OCO3)Cc2cnc(C)[nH]2)cc1	-28.1
CN1CCC2(CC1)N=C(c1ccccc1O)CC(c1ccccc1O)N2 (centres undefined)	31.7
SMILES	Tg IFNy HTS
CC[C@@H](Cn1ncc2ccccc2c1=O)NC(=O)c1nccc2ccccc12	0.2
COc1ccc(-c2sncc2-c2ccccc2)cc1	-109.2*
Cc1c(CN(C)C(=O)c2cccc(C#CC(C)(C)O)c2)cnn1C	-1.0
CCCN1C(=O)CCc2cc(NC(=O)Cc3ccc(Cl)cc3)ccc21	-8.9
CCOCC1CN(C(=O)c2ccc3c(c2)OCO3)Cc2ccnn2C1 (centres undefined)	24.3
CC(C)NC(=O)N1C[C@H]2[C@H](C(=O)N(C)Cc3ccccn3)CCS(=O)(=O)[C@H]2C1	6.9
COc1ccc(-c2nc(C)c(CCNS(=O)(=O)c3ccc(OC)c(C)c3)s2)cc1	i

Screening results deposited in PubChem by Broad Institute.
